Source: PubChem BioAssay (National Center for Advancing Translational Sciences (NCATS))
The list is not random: actives were taken first. Their share in the collection is about 3.8%.
CBFb-RUNX1 inh = qHTS Assay for Compounds Blocking the Interaction Between CBF-beta and RUNX1 for the Treatment of Acute Myeloid Leukemia | Runt-related transcription factor 1 (Homo sapiens) + Core-binding factor subunit beta … | AlphaScreen CBFb-His/RUNX1-biotin binding, biochemical | Potency, µM (titrated, usually from 59.8 µM), most hits filed as inhibitors | 230,000 tested, under 10 active | AID 1477, 2009
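AlphaScreen proximity signal reports loss of binding between His-tagged CBF-beta and biotin-labelled RUNX1, each at 30 nM. Proteins are pre-associated for 20 minutes, compounds added for 15 minutes, then beads for 90 minutes, all at ambient temperature.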
hERG WT inh = qHTS for Inhibitors of KCHN2 3.1: Wildtype qHTS | actives 0.37% (n = 340,000) | U2OS, BacMam KCNH2, thallium flux FluxOr; stronger effect = lower value | activity change, % at 1.84 µM | Voltage-gated inwardly rectifying potassium channel KCNH2 (Homo sapiens), Q12809 | AID 720551, 2013;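 active = maximum activity change below -70%; inconclusive = maximum activity change between -70% and -50%; inactive = maximum activity change above -50%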
Target sequence (Q12809 whole entry, looked up): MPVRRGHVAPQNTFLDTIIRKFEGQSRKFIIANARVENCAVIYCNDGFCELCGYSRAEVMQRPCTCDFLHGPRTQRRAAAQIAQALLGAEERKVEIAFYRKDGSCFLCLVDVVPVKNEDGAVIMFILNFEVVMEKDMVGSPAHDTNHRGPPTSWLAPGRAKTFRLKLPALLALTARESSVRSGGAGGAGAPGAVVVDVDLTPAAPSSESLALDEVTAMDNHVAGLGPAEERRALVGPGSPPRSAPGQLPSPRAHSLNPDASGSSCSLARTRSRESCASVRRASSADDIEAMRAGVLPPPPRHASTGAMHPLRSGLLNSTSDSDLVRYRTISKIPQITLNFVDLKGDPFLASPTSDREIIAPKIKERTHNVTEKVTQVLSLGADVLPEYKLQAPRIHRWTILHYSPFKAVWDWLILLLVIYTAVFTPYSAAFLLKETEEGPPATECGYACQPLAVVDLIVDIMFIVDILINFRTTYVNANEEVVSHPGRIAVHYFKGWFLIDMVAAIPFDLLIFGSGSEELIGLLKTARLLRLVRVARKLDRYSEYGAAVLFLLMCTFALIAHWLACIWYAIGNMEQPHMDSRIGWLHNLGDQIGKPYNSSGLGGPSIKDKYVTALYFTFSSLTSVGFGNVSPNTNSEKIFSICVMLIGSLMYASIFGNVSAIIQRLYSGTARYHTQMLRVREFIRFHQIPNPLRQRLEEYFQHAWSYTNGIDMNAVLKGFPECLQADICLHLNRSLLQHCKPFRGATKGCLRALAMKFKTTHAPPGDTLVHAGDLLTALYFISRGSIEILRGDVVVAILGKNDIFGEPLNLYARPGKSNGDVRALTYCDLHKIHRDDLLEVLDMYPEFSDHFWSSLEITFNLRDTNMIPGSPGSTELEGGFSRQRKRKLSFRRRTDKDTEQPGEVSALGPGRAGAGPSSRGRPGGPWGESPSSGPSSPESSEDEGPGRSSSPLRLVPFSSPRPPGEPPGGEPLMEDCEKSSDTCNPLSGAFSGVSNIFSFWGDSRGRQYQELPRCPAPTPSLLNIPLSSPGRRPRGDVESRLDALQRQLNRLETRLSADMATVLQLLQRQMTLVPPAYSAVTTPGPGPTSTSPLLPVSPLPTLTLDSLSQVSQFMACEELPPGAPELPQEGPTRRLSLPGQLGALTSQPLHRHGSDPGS
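U2OS cells were transduced with wild-type KCNH2 virus (2.03 x 10^8 / mL) for 4 h at room temperature, then cultured overnight at 37 C. Thallium flux was read with FluxOr dye. Rate constants were normalized to DMSO controls.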
PLK1 PBD block = qHTS for Inhibitors of PLK1-PDB (polo-like kinase 1 - polo-box domain): Primary Screen | Serine/threonine-protein kinase PLK1 (Homo sapiens), P53350 | Plk1 PBD binding of FITC phosphopeptide, fluorescence polarization | Potency, µM, most hits filed as inhibitors | actives 2.8% (n = 360,000) | AID 720504, 2013; note: series mostly up to about 57 µM; nearly all actives have a fitted effect of over 65% in size
VDR inh = Inhibitors of the vitamin D receptor (VDR): qHTS | Vitamin D3 receptor (Homo sapiens), P11473 | actives 0.93% (n = 400,000) | Potency, µM, actives largely listed as inhibitors | VDR-SRC2-3 peptide fluorescence polarization, 2 h
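Fluorescence polarization assay measuring small-molecule disruption of VDR binding to the coregulator peptide SRC2-3. Compounds were pin-transferred (23 nl) into the reagent mix and incubated 2 h at room temperature before reading.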
KCNH2 3.1 block = qHTS for Inhibitors of KCHN2 3.1: Mutant qHTS | Potassium voltage-gated channel subfamily H member 2, brain isoform KCNH2 3.1 (human) | U2OS KCNH2 3.1, thallium flux FluxOr; stronger effect = lower value | activity change, % (tested at about 1.8 µM) | actives 0.95% (n = 340,000) | AID 720553, 2013;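 active = maximum activity change below -70%; inconclusive = maximum activity change from -70% to -50%; inactive = maximum activity change above -50%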;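 note: thallium influx rate constant from kinetic fluorescence after stimulation buffer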
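Steps: virus added to U2OS suspension (4 h, RT, dark); medium with 10% FBS added, cells plated, 37 C overnight; FluxOr/Red40 loading buffer 45 min RT; stimulation buffer, 2 min kinetic read; rate constant normalized.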
MBNL1 CUG block = qHTS Assay for Inhibitors of MBNL1-poly(CUG) RNA binding. actives 0.036% (n = 280,000). TR-FRET MBNL1-His/biotin-(CUG)12 binding, 665/545 ratio. Potency, µM (doses to about 57.5 µM), usual class: inhibitors; active = well fitted inhibition curve with a large enough effect in the signal ratio, with a control signal flat, not every such curve was filed as active; inconclusive = small, poorly fitted or top-dose-only effect, or effect the other way, or a change in a side signal; inactive = no such curve, though single readings can be large or run the other way; the % refers to the signal ratio
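Inhibition of protein-RNA binding appears as loss of TR-FRET between terbium anti-His antibody on MBNL1-His and streptavidin-XL665 on biotin-(CUG)12. Activity is normalized to buffer-only and uninhibited-complex controls.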
A number is an active result; [ ] = dose if it differs, or a comment. Unless noted, calls come from the whole dose curve; as a rule, active = well fitted curve in the direction sought with a large enough effect; inconclusive = small, poorly fitted or top-dose-only effect, or another doubt; inactive = no such curve, though single readings can be large; an effect the other way counts as inactive or inconclusive.

Screening CCOC(=O)N1CCN(C(=O)CSc2nnc(-c3ccccc3OC)o2)CC1 returned CBFb-RUNX1 inh inactive, hERG WT inh inactive, PLK1 PBD block inactive, VDR inh inactive, KCNH2 3.1 block inactive and MBNL1 CUG block inactive.
N#Cc1c(NC(=O)c2cnn3cccnc23)sc2c1CCCC2 was read as CBFb-RUNX1 inh inactive, hERG WT inh inactive, PLK1 PBD block 24µM, VDR inh inactive, KCNH2 3.1 block inactive and MBNL1 CUG block inactive.
Screening C[C@@]12CCc3occc3[C@H]1CC[C@@]13C[C@@H](CC[C@H]12)[C@@](O)(CO)C3 returned CBFb-RUNX1 inh inactive and VDR inh inactive.
For CCCOc1ccc(C2c3c(-c4ccccc4O)n[nH]c3C(=O)N2Cc2ccncc2)cc1OCC (stereo unspecified) the results were VDR inh inactive.
For Cc1[nH]c(=O)[nH]c(=O)c1N1CCOCC1 the results were CBFb-RUNX1 inh inactive, hERG WT inh inactive, PLK1 PBD block inactive, VDR inh inactive, KCNH2 3.1 block inactive and MBNL1 CUG block inactive.
For O=C(/C=C/c1ccccc1)NCCSCc1ccccc1 the results were CBFb-RUNX1 inh inactive, hERG WT inh inactive, PLK1 PBD block 29.9µM, VDR inh inconclusive, KCNH2 3.1 block inactive and MBNL1 CUG block inactive[11.5 µM].
`CCC(=O)Nc1ccc(C(=O)CSc2nnc(-c3ccc(NS(=O)(=O)CC)cc3)o2)cc1OC` gave CBFb-RUNX1 inh inactive, hERG WT inh -91.9, PLK1 PBD block inactive, VDR inh inactive, KCNH2 3.1 block inactive and MBNL1 CUG block inactive.
For Cc1nn(C(C)C(=O)Nc2ccccc2C(F)(F)F)c(=O)c2c1sc1ccccc12 (stereo unspecified) the results were VDR inh inactive.
For Cc1ccc2sc(N(CCCN(C)C)C(=O)c3ccc(S(=O)(=O)N(C)Cc4ccccc4)cc3)nc2c1C the results were hERG WT inh inactive, PLK1 PBD block inactive, VDR inh inactive and KCNH2 3.1 block inactive.
COc1ccc(OC)c(CNC(=O)Nc2cn(CC(C)C)c(=O)c3ccccc23)c1 was read as VDR inh inactive.
`COc1ccc(Cl)cc1NC(=O)N1CCC2(CC1)Oc1ccccc1C(=O)N2Cc1ccc(F)cc1` gave VDR inh inactive.
CCOc1ccc(NC(=O)c2sc3nc(N4CCOCC4)c4c(c3c2N)CCCC4)cc1 was read as hERG WT inh inactive, PLK1 PBD block 30µM, VDR inh inactive, KCNH2 3.1 block inactive and MBNL1 CUG block inactive.
Screening CC1=CC(C)(C)N(C(=O)CSc2ncn[nH]2)c2ccccc21 returned CBFb-RUNX1 inh inactive, hERG WT inh inactive, PLK1 PBD block inactive, VDR inh inactive, KCNH2 3.1 block -78 and MBNL1 CUG block inactive.
`CCOc1ccc(NC(=O)c2cn3c4c(ccc(Cl)c4c2=O)OC(C)C3)cc1` (stereo unspecified) gave VDR inh inactive.
`CCOC(=O)CN1C(=O)N[C@@H](c2ccccc2)[C@H](C(C)=O)[C@H]1C` gave CBFb-RUNX1 inh inactive[13.1 µM], hERG WT inh inactive, PLK1 PBD block inactive, VDR inh inactive and KCNH2 3.1 block -82.4.
Screening Cc1cccc(NC(=O)CSC2=Nc3ccccc3C3=NC(CCC(=O)NCc4ccc(F)cc4)C(=O)N23)c1 (stereo unspecified) returned VDR inh inactive.
Screening COc1ccc(CN(C)S(=O)(=O)c2nnc(NC(=O)C(C)C)s2)cc1OC returned VDR inh inactive.
CCCCN(C)CCNC(=O)c1cc(-c2cccnc2)nc2ccc(S(=O)(=O)N3CCC(C)CC3)cc12 was read as hERG WT inh inactive, PLK1 PBD block 27µM, VDR inh inconclusive, KCNH2 3.1 block inactive and MBNL1 CUG block inactive.
For CC1CCc2c(sc(NC(=O)c3nc4ncccn4n3)c2C#N)C1 (stereo unspecified) the results were CBFb-RUNX1 inh inactive, hERG WT inh inactive, PLK1 PBD block 4.7µM, VDR inh inconclusive, KCNH2 3.1 block inactive and MBNL1 CUG block inactive.
For COc1cc2ccccc2cc1C(=O)Nc1ccc2oc(-c3ccccc3)nc2c1 the results were VDR inh inactive.
C[C@@H](C(=O)Nc1ccc2ccccc2c1)[C@H]1C[C@]1(C)[C@H](N)c1ccccc1 was read as CBFb-RUNX1 inh inactive and VDR inh inactive.
`O=C(NCc1ccccn1)C(=O)N/N=C/c1ccc2c(c1)OCO2` gave CBFb-RUNX1 inh inactive, hERG WT inh inactive, PLK1 PBD block inactive, VDR inh inactive, KCNH2 3.1 block -106.0 and MBNL1 CUG block inconclusive.
For Cc1cccc(NC(=O)CN2C(=O)S/C(=C\c3cccn3-c3cccc(C(=O)O)c3)C2=O)c1 the results were CBFb-RUNX1 inh inactive, hERG WT inh inactive, PLK1 PBD block inconclusive, VDR inh inactive, KCNH2 3.1 block inactive and MBNL1 CUG block inconclusive.
For COc1ccc(/C=C/C(=O)N(C(C)C)C(C)C)cc1Br the results were CBFb-RUNX1 inh inactive, hERG WT inh inactive, PLK1 PBD block inactive, VDR inh inactive, KCNH2 3.1 block inactive and MBNL1 CUG block inactive.
`Cc1c(C(=O)Nc2ccc3c4c(cccc24)CC3)cccc1[N+](=O)[O-]` gave CBFb-RUNX1 inh inactive, hERG WT inh inactive, PLK1 PBD block 27µM, VDR inh inactive and KCNH2 3.1 block inactive.
For O=C1C=CC(=O)c2c(O)c(CO)c(CO)c(O)c21 the results were hERG WT inh inactive, PLK1 PBD block 9.47µM, VDR inh inconclusive and KCNH2 3.1 block inactive.
Screening CCn1c2ccccc2c2cc(NC(C)=O)ccc21 returned CBFb-RUNX1 inh inactive, hERG WT inh inactive, PLK1 PBD block inactive, VDR inh inactive, KCNH2 3.1 block inactive and MBNL1 CUG block inactive.
`CCc1ccc(/C=C2\SC(=S)N(CCCC(=O)Nc3ccccc3C(=O)O)C2=O)cc1` gave hERG WT inh inactive, PLK1 PBD block 21.2µM, VDR inh inconclusive, KCNH2 3.1 block inactive and MBNL1 CUG block inactive.
